IMPase Li cell: qHTS Assay for Identifying the Cell-Membrane Permeable IMPase Inhibitors: Potentiation with Lithium; CHO-M1 cells, IP1 TR-FRET (IP-One), carbachol + lithium; Potency, µM (top dose mostly 59.4 µM), usual class: inhibitors; actives 0.35% (n = 210,000); AID 1457, 2008;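 note: IP1 builds up when IMPase is blocked and the TR-FRET signal falls; nearly all actives have a fitted effect of over 50% in size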
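Lithium-sensitised IP1 accumulation assay; M1-expressing CHO cells treated 30 min at 37C with compound. Competitive antibody detection by time-resolved FRET followed a 10 min room-temperature lysis step.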
Luc counter: Counterscreen for Luciferase (Kinase-Glo TM) Inhibition. Luciferin 4-monooxygenase (Photuris pensylvanica), Q27757. Potency, µM (series often up to 38.3 µM), hits mostly inhibitors. actives 0.28% (n = 200,000). AID 1379, 2008. Kinase-Glo luciferase, ATP luminescence, 8 min; note: nearly all actives have a fitted effect of over 60% in size
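Recombinant Kinase-Glo luciferase, 10 uM ATP (linear range), luciferin; imidazole pH 7.2 / KCl / MgCl2 / Tween / BSA buffer; 8 min RT; luminescence.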
ALDH1A1 block: qHTS Assay for Inhibitors of Aldehyde Dehydrogenase 1 (ALDH1A1); Aldehyde dehydrogenase 1A1 (Homo sapiens), P00352; Purified ALDH1A1, NADH fluorescence, propionaldehyde substrate; Potency, µM (top dose mostly 75.3 µM), actives largely listed as inhibitors; actives 7.3% (n = 220,000); active = well fitted inhibition curve with a large enough effect, not every such curve was filed as active; inconclusive = small, poorly fitted or top-dose-only effect, or another doubt; inactive = no such curve, though single readings can be large or run the other way
Lamin A splicing: qHTS Assay for Modulators of Lamin A Splicing. HeLa LMNA splicing GFP/RFP minigene ratio, 48 h. Potency, µM (top dose mostly 46.1 µM), actives largely listed as inhibitors. actives 0.01% (n = 200,000); active = well fitted inhibition curve with a large enough effect in the signal ratio, with a control signal flat, not every such curve was filed as active; inconclusive = small, poorly fitted or top-dose-only effect, or effect the other way, or a change in a side signal; the % refers to the signal ratio
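S3 HeLa cells stably expressing lamin A-EGFP splicing minigene plus DsRed2, 600 cells/well, 48 h compound exposure at 37C. Laser-scanning cytometry; analysed as GFP (500-530 nm)/RFP (575-640 nm) total intensity ratio; 0.5% DMSO vehicle.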
HPGD inh: qHTS Assay for Inhibitors of HPGD (15-Hydroxyprostaglandin Dehydrogenase); actives 4.3% (n = 150,000); purified HPGD, NADH fluorescence kinetic, PGE2 substrate; 15-hydroxyprostaglandin dehydrogenase [NAD(+)] (Homo sapiens), P15428; Potency, µM, most hits filed as inhibitors; active = well fitted inhibition curve with a large enough effect, not every such curve was filed as active; inconclusive = small, poorly fitted or top-dose-only effect, or another doubt; inactive = no such curve, though single readings can be large or run the other way
Target sequence (P15428 whole entry, looked up): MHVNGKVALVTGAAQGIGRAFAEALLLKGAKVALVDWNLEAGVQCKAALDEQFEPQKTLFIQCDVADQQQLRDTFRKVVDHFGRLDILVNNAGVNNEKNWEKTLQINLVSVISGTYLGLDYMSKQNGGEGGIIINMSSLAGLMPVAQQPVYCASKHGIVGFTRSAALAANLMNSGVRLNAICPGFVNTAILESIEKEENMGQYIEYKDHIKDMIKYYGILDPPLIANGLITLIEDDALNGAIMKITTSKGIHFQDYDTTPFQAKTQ
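20 nM HPGD preincubated 15 min at room temperature with compound in 50 mM Tris-HCl pH 8, 0.01% Tween 20. Started with 1 mM NAD+ and 30 uM prostaglandin E2; NADH fluorescence (360/450 nm) read 5 times over 30-s intervals, last minus first.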
A number is an active result; . = inactive; ? = inconclusive; / = not tested or not shown; ! = not confirmed by another sample; [ ] = another dose, or the depositor's remark. This is a sample that favours compounds with a hit; in the whole collection about 9% have one here. Unless noted, calls come from the whole dose curve; as a rule, active = well fitted curve in the direction sought with a large enough effect; inconclusive = small, poorly fitted or top-dose-only effect, or another doubt; inactive = no such curve, though single readings can be large; an effect the other way counts as inactive or inconclusive.

SMILES	IMPase Li cell	Luc counter	ALDH1A1 block	Lamin A splicing	HPGD inh
CN(C)c1ccc(/C=C/C(=O)c2ccccc2)cc1[N+](=O)[O-]	.	.	?	?	14µM
O=C(O)/C(=C\c1ccccc1OC(F)F)Sc1nnc(-c2ccc(F)cc2)o1	.	.	.	/	/
Cc1ccc(NC(=O)CCNC(=O)c2ccc(Cl)cc2)cc1F	.	.	.	.	.
O=C(CN1CCN(S(=O)(=O)c2ccc3ccccc3c2)CC1)Nc1ccc2c(c1)CCC2	.	.	.	?	.
CC1=C(c2ccc(F)cc2)S(=O)(=O)N=C1N1CCC(C(=O)NCCc2ccco2)CC1	/	/	/	.	/
O=C(OCn1ncc(Br)c(Br)c1=O)c1ccc(F)cc1	7.1µM	.	0.089µM	?	22µM
Cc1c(Br)c([N+](=O)[O-])nn1CCCC(=O)Nc1sc2c(c1C(N)=O)CCC(C)C2 (centres undefined)	.	.	25.1µM	.	11.2µM
COc1ccccc1Nc1nc(-c2c(C)nc3ncccn23)cs1	.	.	?	?	/
Cc1ccc(C(=O)CN2/C(=C(\O)c3ccccc3)C(=O)c3ccccc3S2(=O)=O)c(C)c1	.	.	2.8µM	?	.
C/C(=C\c1ccccc1)CN1CCC(C(=O)N2CCCCC2)CC1	.	.	?	.	14µM
Cc1cc(Br)ccc1NC(=O)c1c(C)oc2ncnc(N3CCCCC3)c12	/	/	/	.	/
COc1ccc(/C=N/n2cnn(Cc3ccccc3Cl)c2=S)cc1	.	.	10µM	.	/
Cn1c(CN2CCOCC2)nc2cc(NC(=O)COc3ccc([N+](=O)[O-])cc3)ccc21	.	.	?	/	/
O=C(CN1CCN(c2ccc(O)cc2)CC1)Nc1ccc2c(c1)OCCO2	.	.	9.5µM	/	/
Cc1ccccc1Cn1c(=O)n(CCC(=O)NCc2ccc3c(c2)OCO3)c(=O)c2ccccc21	.	.	.	.	.
Cc1cc(C(=O)Nc2sc3c(c2C#N)CCCC3)no1	.	.	11µM	.	28µM
O=C(CCCC(=O)OCC(Cl)=C(Cl)Cl)Nc1ccccc1	.	.	.	.	25µM
S=C(NCc1ccco1)Nc1ccc(Cl)c(Cl)c1	.	.	25µM	?	3.2µM
C/C(Cn1cnc([N+](=O)[O-])n1)=N\NC(=O)c1ccccc1O	.	.	.	.	/
COC(=O)c1sccc1NC(=O)CSc1ccccc1NC(=O)CNC(C)C	.	.	3.55µM	.	/
CC1Cc2ccccc2N1C(=S)NC(=O)c1ccco1 (centres undefined)	.	.	22.4µM	.	/
COc1ccc(OCc2n[nH]c(=S)o2)cc1	.	.	10µM	.	?
Cc1ccc(OCCSc2nc(N)cc(N)n2)cc1	.	.	.	/	/
CCOC(=O)C1CCN(C(c2cc3ccc(C)cc3[nH]c2=O)c2nnnn2C2CCCCC2)CC1 (centres undefined)	?	.	?	.	.
CC(=O)NNc1cccc(Cl)n1	.	.	?	.	.
SMILES	IMPase Li cell	Luc counter	ALDH1A1 block	Lamin A splicing	HPGD inh
COC(=O)CN1C(=O)C2(C(C#N)=C(N)Oc3cc(C)oc(=O)c32)c2ccccc21 (centres undefined)	.	.	6.31µM	.	.
O=[N+]([O-])c1ccccc1/C=N/NC1=NCCCCC1	.	.	?	.	.
COCCNc1nc(C)nc2c1nc(-c1ccccc1)n2CCN1CCCCC1	.	.	?	/	?
COc1ccc(CCNc2cc(N3CCN(C(=O)c4ccccc4F)CC3)ccc2[N+](=O)[O-])cc1OC	.	.	2.5µM	.	.
Cc1ccccc1OCc1nnc(SCC(=O)Nc2ccc3nc(SCC(=O)Nc4ccccc4)sc3c2)n1C	?	.	13µM	?	.
CN(C)S(=O)(=O)c1cccc(NC(=S)Nc2cc(Cl)cc(Cl)c2)c1	.	.	?	.	.
CN(C)C(=O)CSc1nc2ccccc2c(=O)[nH]1	.	.	.	.	.
COc1ccc(CN(C(=O)Cn2nnc(-c3ccc(C)o3)n2)C(C(=O)NCC2CCCO2)c2ccco2)cc1 (centres undefined)	.	.	.	?	/
O=C(CN1CCN(S(=O)(=O)c2ccc(Br)cc2)CC1)Nc1ccc2c(c1)OCCO2	.	.	25µM	.	.
Cc1c(C(=O)Nc2ccc(-c3nnc4n3CCCCC4)cc2)oc2c1ccc1ccccc12	.	.	.	?	?
CC1(C)CC(=O)C2=C(C1)OC(N)=C(C#N)C2C1CC=CCC1 (centres undefined)	.	.	7.9µM	.	.
COC(=O)c1ccc(-n2nnnc2SC)cc1	.	.	28.2µM	.	12.6µM
Nc1nc(SCC(=O)Nc2cc(C(F)(F)F)ccc2N2CCOCC2)n[nH]1	?	.	22µM	.	/
CC(C)=NNc1cc([N+](=O)[O-])cc2c1C(=O)N(C)S2=O (centres undefined)	.	.	.	.	/
C=CCn1c(C)cc(C(=O)CSc2nc3ccccc3c(=O)[nH]2)c1C	?	.	?	?	2.8µM
O=C(CCl)NCc1c(Cl)cccc1-n1cccc1	.	.	28µM	?	.
Cc1ccc(NC(=O)CN(C)C(=O)CSc2nc(C)cs2)cc1	.	.	.	.	/
CC1CCCN(S(=O)(=O)c2ccc(S(=O)(=O)NC(C)c3cccs3)cc2)C1 (centres undefined)	.	.	38µM	?	.
CN1CCCc2cc(C=O)ccc21	.	.	0.2µM	.	?
Cc1c(C(=O)NCc2ccccc2Cl)sc2ncnc(N(C)C3CCCCC3)c12	/	/	/	.	/
CSc1ncnc2c1ncn2C1OC(CO)C(O)C1O (centres undefined)	.	.	.	?	.
Cc1ccc(-c2nc3s/c(=C\c4ccco4)c(=O)n3n2)cc1	.	.	.	?	.
COc1ccc(NC(=O)c2cc([N+](=O)[O-])ccc2O)cc1	.	7.9µM	.	.	/
O=C(c1ccc(S(=O)(=O)Cc2ccccc2F)c([N+](=O)[O-])c1)N1CCCC1	.	.	?	/	/
CC1=CC(C)C2C(=O)N(c3ccccc3)NC(=O)C2C1 (centres undefined)	.	.	.	.	.
SMILES	IMPase Li cell	Luc counter	ALDH1A1 block	Lamin A splicing	HPGD inh
O=C1N(Cc2cccc(Cl)c2)C[C@@H]2C[C@@H](c3ccc4nonc4c3)N3CCC[C@@]123	.	.	.	/	/
O=C1/C(=C\c2ccc([N+](=O)[O-])cc2)CCc2ccccc21	.	13µM	.	.	.
COc1cc(NC(=S)NC(=O)c2c(OC)cccc2OC)ccc1NC(=O)c1cccs1	.	.	.	.	.
COC(=O)CSc1nc2c(c(=O)n(C)c(=O)n2C)n1CCC(C)C	.	.	12.6µM	.	14.1µM
Nc1ccc(S(=O)(=O)Nc2ccc(Cl)nn2)cc1	.	.	.	?	.
Cc1cccc(N2C(=O)CC(N3CCN(c4cccc(C(F)(F)F)c4)CC3)C2=O)c1 (centres undefined)	.	.	28µM	.	.

Screening data: PubChem BioAssay, National Center for Advancing Translational Sciences (NCATS)
